Results from PubChem BioAssay (NCI).
About 83,000 compounds went through this panel and 20% of them were active in at least one assay; those are over-represented in the sample as a whole.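 For each line, cells grew in 96-well plates with the test compound present at a single concentration for 48 hours.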

Assays:
Test in all cases: NCI-60 one-dose screen, 48 h (100 = growth as untreated, 0 = no growth, -100 = all killed)
Details in all cases: 10 µM unless noted; active means growth percent below 10; inactive means the rest
NCI-H23 lung = tested on: NCI-H23 lung
NCI-H226 lung = tested on: NCI-H226 lung
NCI-H322M lung = tested on: NCI-H322M lung
HOP-62 NSCLC = tested on: HOP-62 NSCLC
NCI-H460 lung = tested on: NCI-H460 lung
HOP-92 NSCLC = tested on: HOP-92 NSCLC
NCI-H522 lung = tested on: NCI-H522 lung
A549/ATCC NSCLC = tested on: A549/ATCC NSCLC
786-0 renal = tested on: 786-0 renal
COLO 205 colon = tested on: COLO 205 colon
DU-145 prostate = tested on: DU-145 prostate
K-562 leukemia = tested on: K-562 leukemia
MALME-3M melanoma = tested on: MALME-3M melanoma
MDA-MB-231 breast = tested on: MDA-MB-231 breast
RXF 393 renal = tested on: RXF 393 renal
SF-268 CNS = tested on: SF-268 CNS
SF-295 CNS = tested on: SF-295 CNS
UACC-257 melanoma = tested on: UACC-257 melanoma
M14 melanoma = tested on: M14 melanoma
SF-539 CNS = tested on: SF-539 CNS

Measured: growth

NC(=S)N/N=C/c1ccc(OC(=O)COc2ccccc2)cn1
inactive: NCI-H23 lung 28.2% | NCI-H226 lung 92% | NCI-H322M lung 54% | HOP-62 NSCLC 57.9% | NCI-H460 lung 83.5% | HOP-92 NSCLC 63.8% | NCI-H522 lung 58% | A549/ATCC NSCLC 107% | 786-0 renal 22% | COLO 205 colon 85.9% | DU-145 prostate 26.1% | K-562 leukemia 53.4% | MALME-3M melanoma 52.2% | MDA-MB-231 breast 60% | RXF 393 renal 72.2% | SF-268 CNS 30.7% | SF-295 CNS 111% | UACC-257 melanoma 90.6% | M14 melanoma 15%

C#CC(O)c1ccccc1 (stereo unspecified)
inactive: NCI-H23 lung 106% | NCI-H226 lung 99.7% | NCI-H322M lung 104% | HOP-62 NSCLC 108% | NCI-H460 lung 104% | HOP-92 NSCLC 85.9% | NCI-H522 lung 102% | A549/ATCC NSCLC 101% | 786-0 renal 95.6% | COLO 205 colon 108% | DU-145 prostate 110% | K-562 leukemia 99.3% | MALME-3M melanoma 99.7% | MDA-MB-231 breast 101% | RXF 393 renal 112% | SF-268 CNS 112% | SF-295 CNS 110% | SF-539 CNS 99.7% | UACC-257 melanoma 102% | M14 melanoma 101%

c1ccc(-c2ccc3ccccc3c2)cc1
inactive: NCI-H23 lung 100% | NCI-H226 lung 80.4% | NCI-H322M lung 85% | HOP-62 NSCLC 85.3% | NCI-H460 lung 102% | HOP-92 NSCLC 77% | NCI-H522 lung 57.1% | A549/ATCC NSCLC 84.2% | 786-0 renal 112% | COLO 205 colon 96.3% | DU-145 prostate 106% | K-562 leukemia 111% | MALME-3M melanoma 84.1% | MDA-MB-231 breast 91% | RXF 393 renal 103% | SF-268 CNS 89.9% | SF-295 CNS 102% | UACC-257 melanoma 94.7% | M14 melanoma 103%

CCCCNC(=O)c1ccc(OCC)cc1
inactive: NCI-H23 lung 101% | NCI-H226 lung 96% | NCI-H322M lung 102% | HOP-62 NSCLC 101% | NCI-H460 lung 103% | HOP-92 NSCLC 93.1% | NCI-H522 lung 95.6% | A549/ATCC NSCLC 98.6% | 786-0 renal 98.3% | COLO 205 colon 106% | DU-145 prostate 108% | K-562 leukemia 112% | MALME-3M melanoma 101% | MDA-MB-231 breast 108% | RXF 393 renal 109% | SF-268 CNS 106% | SF-295 CNS 106% | SF-539 CNS 104% | UACC-257 melanoma 102% | M14 melanoma 99.7%

OCC(O)COc1ccc(Cl)cc1Cl (stereo unspecified)
inactive: NCI-H23 lung 105% | NCI-H226 lung 106% | NCI-H322M lung 95.1% | HOP-62 NSCLC 88.4% | NCI-H460 lung 111% | HOP-92 NSCLC 130% | NCI-H522 lung 79.5% | A549/ATCC NSCLC 72.6% | 786-0 renal 93.4% | COLO 205 colon 94% | DU-145 prostate 110% | K-562 leukemia 88.6% | MALME-3M melanoma 94.8% | MDA-MB-231 breast 97.8% | RXF 393 renal 115% | SF-268 CNS 105% | SF-295 CNS 97.5% | UACC-257 melanoma 79.6% | M14 melanoma 95.9%

CN(C)Cc1ccccn1
inactive: NCI-H23 lung 101% | NCI-H226 lung 108% | NCI-H322M lung 96.3% | HOP-62 NSCLC 104% | NCI-H460 lung 109% | HOP-92 NSCLC 114% | NCI-H522 lung 91.9% | A549/ATCC NSCLC 93.1% | 786-0 renal 97% | COLO 205 colon 117% | DU-145 prostate 120% | K-562 leukemia 107% | MALME-3M melanoma 98.7% | MDA-MB-231 breast 98.8% | RXF 393 renal 99.5% | SF-268 CNS 111% | SF-295 CNS 101% | SF-539 CNS 92.1% | UACC-257 melanoma 99% | M14 melanoma 97.9%

Cc1ccc(C)c(CCO)c1
inactive: NCI-H23 lung 117% | NCI-H226 lung 91.8% | NCI-H322M lung 108% | HOP-62 NSCLC 92.4% | NCI-H460 lung 105% | HOP-92 NSCLC 68.3% | NCI-H522 lung 97.8% | A549/ATCC NSCLC 92.6% | 786-0 renal 97.2% | COLO 205 colon 105% | DU-145 prostate 93% | K-562 leukemia 116% | MALME-3M melanoma 106% | MDA-MB-231 breast 92.6% | RXF 393 renal 103% | SF-268 CNS 96.1% | SF-295 CNS 102% | SF-539 CNS 97.2% | UACC-257 melanoma 94.8% | M14 melanoma 108%

CC(=O)[C@@]1(O)CC[C@H]2[C@@H]3CC[C@@H]4CC(=O)CC[C@]4(C)[C@H]3[C@@H](O)C[C@@]21C
inactive: NCI-H23 lung 96.9% | NCI-H226 lung 95.9% | NCI-H322M lung 105% | HOP-62 NSCLC 74.2% | NCI-H460 lung 110% | HOP-92 NSCLC 84.3% | NCI-H522 lung 88.4% | A549/ATCC NSCLC 81.7% | 786-0 renal 99.2% | COLO 205 colon 95.3% | DU-145 prostate 111% | K-562 leukemia 94.9% | MALME-3M melanoma 108% | MDA-MB-231 breast 99.6% | RXF 393 renal 105% | SF-268 CNS 99.1% | SF-295 CNS 91.9% | SF-539 CNS 96.8% | M14 melanoma 93%
